Screens deposited in PubChem BioAssay by Sanford-Burnham Center for Chemical Genomics.
A selection: hits, their analogues and other compounds. The true share with any hit is near 2.6%.
PHOSPHO1 block: PubChem AID 1565. Phosphoethanolamine/phosphocholine phosphatase (Homo sapiens), Q8TCT1. inhibition, % at 13.3 µM. 1.1% of 290,000 active. recombinant PHOSPHO1, absorbance phosphatase assay; in the data active = inhibition above about 60%
PABP1 MLLE inh: inhibitors of PABP1 MLLE–PAM2 peptide binding, primary screen, biochemical, fluorescence polarization, FITC-PAM2, GST-MLLE; Polyadenylate-binding protein 1 (Homo sapiens), P11940; inhibition, % at 20 µM; 0.36% of 360,000 active; AID 588489, 2011; in the data active = inhibition above about 35%, passing the limit was not always enough;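 also: plate controls were DMSO wells with GST-MLLE for no effect and wells lacking GST-MLLE protein for full effect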
PABP FP inh: PABP poly(A) RNA binding inhibitors, primary screen, biochemical, fluorescence polarization, uHTS. Polyadenylate-binding protein 1 (Homo sapiens), P11940. calls only at 35 µM. 1% of 290,000 active. AID 2014, 2009;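 also: calls also rest on retests at 20 µM and on dose response follow-up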
A3A deaminase: APOBEC3A ssDNA deaminase inhibitors, primary screen, selectivity assay for APOBEC3G inhibitor project, biochemical, FAM/TAMRA oligo cleavage fluorescence; DNA dC->dU-editing enzyme APOBEC-3A (Homo sapiens), P31941; recombinant A3A, FAM/TAMRA ssDNA deamination fluorescence; inhibition, % at 20 µM; 0.41% of 330,000 active; AID 493011, 2011;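 active = at least 40% inhibition at 20 µM here, with at most 30% in a related deaminase screen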;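 also: plate controls were A3A with DMSO for no effect and wells lacking A3A enzyme for full effect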
Target sequence (P31941 whole entry, looked up): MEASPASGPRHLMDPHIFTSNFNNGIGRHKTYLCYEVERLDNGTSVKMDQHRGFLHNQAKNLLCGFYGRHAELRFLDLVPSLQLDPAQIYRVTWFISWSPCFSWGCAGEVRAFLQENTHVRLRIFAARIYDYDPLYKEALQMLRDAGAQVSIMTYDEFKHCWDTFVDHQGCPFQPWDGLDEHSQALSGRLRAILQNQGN
eIF4H FP inh: human eIF4H binding inhibitors, primary screen, translation initiation inhibitor project, biochemical, uHTS, fluorescence polarization | eIF4H fluorescence polarization binding assay | inhibition, % at 35 µM | 0.94% of 290,000 active | AID 2012, 2009;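 also: calls also rest on retests at 20 µM and on dose response follow-up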
A3G deaminase: APOBEC3G DNA deaminase inhibitors, primary screen, biochemical, fluorescence, single-stranded DNA substrate, uHTS; recombinant A3G, ssDNA deamination FAM/TAMRA fluorescence; AID 493012, 2011; 0.28% of 330,000 active; inhibition, % at 20 µM;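 active = inhibition of at least 40% at 20 µM, with no more than 30% in the related APOBEC3A deaminase screen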;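 also: plate controls were DMSO wells with A3G for no effect and wells lacking A3G enzyme for full effect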
APOBEC3A confirm: APOBEC3A deaminase inhibitors, retest, confirmation, selectivity assay for APOBEC3G inhibitor project, biochemical, single concentration, fluorescence readout; inhibition, % at 20 µM; 63% of 1,400 active; recombinant A3A, ssDNA deaminase UDG fluorescence assay; shares compounds with A3A deaminase; AID 493151, 2011;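 active = inhibition reaching a set limit, 80% of the first screen's cutoff, at 20 µM in any replicate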;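 also: plate controls were DMSO wells with A3A for no effect and wells lacking A3A enzyme for full effect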
UDG ctr A3A: E. coli UDG inhibitors, confirmation, counter-screen for APOBEC3A inhibitor project, biochemical, single concentration, fluorescence, FAM/TAMRA oligo | shares compounds with A3A deaminase | UDG counterscreen, FAM/TAMRA uracil oligo fluorescence | inhibition, % at 20 µM | AID 504714, 2011 | 1,000 tested, under 10 active
The depositor's hits bear a star; i = inactive; / = no result given; + = active, no number. Unless noted, no rule for the calls is given here.

SMILES | PHOSPHO1 block | PABP1 MLLE inh | PABP FP inh | A3A deaminase | eIF4H FP inh | A3G deaminase | APOBEC3A confirm | UDG ctr A3A
CCCCNC(=O)C1(C)CCCCCN1Cc1cccc2c(OC)cc(C(=O)OCC)cc12 (stereo not given) | / | 7.3 | / | / | / | / | / | /
CC(C)N1C(=O)CC2(CC[N+](C)(CCOC(=O)C(c3ccccc3)c3ccccc3)CC2)C1=O (stereo not given) | 40.4 | -118.5 | i | 59.8* | 17.1 | 18.0 | 26.7* | 4.8
N#Cc1c(-c2cccnc2)cc(-c2ccccc2)nc1N | 11.6 | -8.8 | i | -0.8 | 1.3 | -4.0 | / | /
CCOC(=O)CSc1nnc(-c2ccccc2NC(=O)c2ccccc2)o1 | 13.5 | -7.7 | i | 0.1 | -0.9 | -5.1 | / | /
CC(=O)c1cccc(OC(=O)c2ccc3c(=O)n4c(nc3c2)CCC4)c1 | / | -131.4 | / | 65.5* | / | 20.9 | 47.4* | -2.3
O=C(COC(=O)Cc1cccc(C(F)(F)F)c1)Nc1cccc2ccccc12 | 9.1 | -2.4 | i | 40.5* | -8.2 | -5.7 | 5.8 | 4.3
CCc1nc(SCC(=O)O)c(C#N)c2c1CCCC2 | 30.4 | 13.2 | i | 3.3 | 5.1 | -1.8 | / | /
CCC(=NCCc1ccc(OC)c(OC)c1)c1ccccc1O | / | -4.4 | i | 1.2 | 7.5 | -0.7 | / | /
Cc1cc(F)ccc1NC(=O)C1CCCO1 (stereo not given) | 29.9 | -4.5 | i | 56.7* | -6.5 | -7.0 | 0.0 | 4.8
O=C(NCC(=O)N(c1ccccc1)C(C(=O)NC1CCCCC1)c1cccnc1)c1cccs1 (stereo not given) | 63.2* | 6.0 | i | -1.6 | -1.4 | -8.8 | / | /
CN1C(=O)C(CC(=O)Nc2ccc(F)cc2)N(Cc2ccco2)C1=S (stereo not given) | 34.9 | -13.5 | i | -0.1 | -6.6 | 0.5 | / | /
COc1ccc2[nH]c(O)c(N=O)c2c1 | 3.1 | -126.8 | i | 54.1* | -4.5 | 26.5 | 53.3* | 1.8
COc1ccc(NC(=O)c2ccc(S(=O)(=O)N(C)c3ccccc3)cc2)cc1S(=O)(=O)N1CCOCC1 | / | -12.8 | / | / | / | / | / | /
Cc1cccc(NC(=S)NC(=O)/C=C/c2ccco2)n1 | 19.5 | 10.9 | + | 2.1 | 56.1* | -1.3 | / | /
COCCN=C1N[C@@H](c2cccc(C(F)(F)F)c2)C(C(=O)OC)=C(C)N1Cc1ccccc1 | -13.0 | -105.8 | i | 63.2* | 10.7 | 9.7 | 43.8* | /
CC(NC(=S)Nc1ccc(F)cc1)c1ccccc1 (stereo not given) | -12.5 | -21.6 | i | 88.2* | -9.3 | -4.1 | 9.8 | 10.9
CCN1C(=NCCCCO)N[C@@H](c2cccc(C(F)(F)F)c2)C(C(=O)OC)=C1C | -13.0 | -127.1 | i | 49.8* | 8.2 | 6.1 | 60.6* | -1.6
CCCCn1c(N)c(N(CCC(C)C)C(=O)c2ccc(N3CCCC3=O)cc2)c(=O)[nH]c1=O | / | -39.8 | / | 42.7* | / | -0.8 | 18.2 | 3.2
COc1ccc(N2CC(C(=O)Nc3ccc(S(=O)(=O)N4CCOCC4)cc3)CC2=O)cc1 (stereo not given) | 29.2 | -114.6 | i | 47.9* | -6.2 | 8.8 | 26.2 | /
O=C(CSc1ncn(-c2ccccc2)n1)Nc1ccc2c(c1)OCO2 | 81.5* | -102.5 | i | 46.3* | -6.2 | 12.0 | 11.2 | /
O=C(CSc1nc2ccccc2s1)c1cc2ccccc2o1 | -5.8 | -9.8 | + | 7.3 | 59.7* | 1.2 | / | /
